Screen size: about 68,000 compounds; about 2,700 (4%) showed an effect of 50% or more. The list comes from a sample in which strong results are over-represented; it also holds similar structures and randomly drawn compounds.
System: Plasmodium berghei
Experiment: Screen against P. berghei liver stage (PbLuc), transformed with Luciferase, at 2uM
Format: functional, HepG2
Conditions: tested at 2 uM

| Compound | INHIBITION |
| --- | --- |
| COc1ccc(OCCN2CCC(N3CCNC3=O)CC2)cc1 | 81.79% |
| Nc1cc2c(nn1)CCN(C(=O)c1csc(-c3cccs3)n1)C2 | 38.67% |
| Cn1cncc1CN1CCC2(CC1)COCCN(S(C)(=O)=O)C2 | -38.72% |
| CC(C)c1nnc(NC(=O)CSCc2cc(=O)n3ccccc3n2)s1 | 1.87% |
| CC(Cn1cccn1)NCc1csc(Cc2ccccc2)n1 (stereo unspecified) | -44.51% |
| CCC1(c2ccc(NS(=O)(=O)N(C)C)cc2)CCC(=O)NC1=O (stereo unspecified) | -11.81% |
| CC(Cc1ccc2c(c1)OCO2)c1cn(CCc2c[nH]cn2)nn1 (stereo unspecified) | 46.58% |
| Cn1cc(N2CCC(NC(=O)c3ccccc3Cl)C2=O)cn1 (stereo unspecified) | 28.95% |
| Cc1oc(NC(=O)C(C)N2CCN(C(=O)C3CC3)CC2)c(C#N)c1C (stereo unspecified) | 30.59% |
| CCCc1[nH]n(C)c(=N)c1-c1ccc2c(c1)OCO2 | 5.92% |
| CSCc1noc(CN2CCC3(CC2)CC(=O)N(CC(C)C)C3)n1 | 10.61% |
| COC(=O)C(C)(C)NC(=O)C1CC(=O)N(CC(F)(F)F)C1 (stereo unspecified) | 54.62% |
| CNC(=O)[C@@H](C1CC1)N1CCC[C@H]1C(=O)NCC(C)C | 40.28% |
| CCC1c2ccsc2CCN1Cc1cc2c(cc1OC)OCCO2 (stereo unspecified) | 10.03% |
| O=C(NCc1nnc2n1CCC2)c1cn(-c2ccccc2Br)nn1 | -17.44% |
| CN(C)S(=O)(=O)N1C[C@H]2CC[C@@H](C1)N(Cc1cccc(C#N)c1)C2 | -19.83% |
| Cc1ccccc1C(=O)Nc1ccc(OC2CCN(C)CC2)cc1 | 37.87% |
| c1cncc(C2COC3(CCN(Cc4ccsc4)CC3)C2)c1 (stereo unspecified) | 32.85% |
| CCN(CC)S(=O)(=O)c1csc(C(=O)N2CCC(C(N)=O)CC2)c1 | 14.27% |
| CCN(Cc1cccs1)C(=O)c1ccc(=O)n(C)c1 | 50.59% |
| CNS(=O)(=O)c1ccc(CN2CCN3CCNC(=O)C3C2)cc1 (stereo unspecified) | -43.5% |
| O=C(c1ccc[nH]1)N1CCc2c(COCc3ccncc3)cncc2C1 | -18.76% |
| COc1ccc(-c2ncc(-c3nccn3CCN(C)C)cn2)cc1 | 10.63% |
| CCOCCn1c(=O)[nH]c2cc(C(=O)N(C)Cc3cc(C)[nH]n3)ccc21 | 14.24% |
| O=C(Nc1cc(C(F)(F)F)c[nH]c1=O)C1CCCNC1 (stereo unspecified) | -50.41% |
| Fc1ccccc1C1(CNC2CCOC3(CCOCC3)C2)CCCC1 (stereo unspecified) | -27.61% |

| Compound | INHIBITION |
| --- | --- |
| Cc1cccc(NC(=O)[C@@H]2CCCN2CC(=O)Nc2ccccc2)n1 | -32.35% |
| CC(C)c1n[nH]c(C2CN(C(=O)c3cc4c(s3)CCC4)CCO2)n1 (stereo unspecified) | 10.53% |
| O=C(NCc1ccccn1)NCC(c1ccco1)N1CCCC1 (stereo unspecified) | 53.61% |
| Cc1cc(F)ccc1C(=O)N1C[C@@H]2COC[C@]2(COCC2CC2)C1 | 65.38% |
| Nc1nccnc1C1CN(C(=O)c2ccnnc2)CCO1 (stereo unspecified) | 27.39% |
| Cc1cc(C(=O)NC2CCN(CC(N)=O)CC2)nn1C(C)(C)C | 61.06% |
| Cc1cccc(CN2CCC3(CC2)NC(=O)C[C@H]3c2cnn(C)c2)n1 | 14.65% |
| COc1cccc(N2CCN(C(=O)C(C)Oc3ccccc3)CC2=O)c1 (stereo unspecified) | 24.28% |
| CC(C)c1nc(O)c2nnn(C[C@H]3CCCN(Cc4cccs4)C3)c2n1 | 4.91% |
| Cc1ccc(CN2C[C@H](OCC3CCN(C)CC3)[C@H]3COC[C@H]32)o1 | -14.64% |
| C=C/C=c1\c(=C/C)oc2c(NCc3ccccc3)ncnc12 | 24.34% |
| COCc1ccc(C(=O)N2CCOCC2c2ccc(C)o2)cc1 (stereo unspecified) | 62.13% |
| CC(C)C(=O)N1CC2(CCN(CC(C)(C)C)CC2)C1 | 50.72% |
| O=C(Nc1nnn[nH]1)c1ccc(I)c(F)c1 | 15.2% |
| O=C(CCCc1nnc(-c2ccccc2)o1)N1CCN(CCO)CC1 | 36.65% |
| Cn1c(C2CCCN2C(=O)c2cn(CCN)nn2)nc2ccccc21 (stereo unspecified) | -6.44% |
| O=S(=O)(Cc1c(F)cccc1Cl)NCCCN1CCCCCC1 | 53.19% |
| Cn1cc(C(=O)OCC(N)=O)c(-c2ccc(F)cc2F)n1 | 19.59% |
| O=C(CCc1cc2n(n1)CCN(CCCn1cccc1)C2)N1CCCC1 | 5.1% |
| COCCCNS(=O)(=O)c1cc(C)sc1C | -11.76% |
| CSCC[C@H](N)C(=O)NCc1cc2n(n1)CCCN(C1CCCCC1)C2 | -46.68% |
| O=C(C1CCCC1)N1CCOC(c2nc(-c3ncccn3)no2)C1 (stereo unspecified) | 22.81% |
| Cc1cc(CC(C)NC(=O)Cc2cc(F)ccc2C)[nH]n1 (stereo unspecified) | 27.47% |
| CCNC(=O)C1(Cc2cc(-c3ccc(C)cc3)no2)CCCN(C)C1 (stereo unspecified) | -40.35% |
| Cc1nc(NCc2noc(C3CCCO3)n2)c2sccc2n1 (stereo unspecified) | 61.69% |
| O=C1CCCN1CCCNCc1cc(O)c2cccc(F)c2n1 | 53.12% |

| Compound | INHIBITION |
| --- | --- |
| Cc1nc(N2CCCC(C)C2)nc2cc(S(C)(=O)=O)ccc12 (stereo unspecified) | -24.78% |
| CC1=N[C@@]2(CC[C@@H]3CN(CC4CC4)C[C@@H]32)C(=O)N1CC(C)C | 28.85% |
| COc1ccc(-c2c(C)nn3c(=N)c(C#N)n[nH]c23)cc1OC | 1.04% |
| COCC(=O)N1CCC(C(=O)Nc2ccc(C(C)=O)cc2)CC1 | 10.64% |
| Cc1cc(C(=O)N2CCCS2(=O)=O)c(C)o1 | -15.41% |
| CC(C)c1ccc(CCC(=O)N(C)C2CCN(C)C2=O)cc1 (stereo unspecified) | 71.91% |
| CCc1nc2n(n1)CC(NCc1cn(C)nc1-c1cccnc1)CC2 (stereo unspecified) | 54.29% |
| CCNC(=O)C(C)NC(=O)Nc1ccccc1SC(F)(F)F (stereo unspecified) | -16.18% |
| CNC(=O)N1CC[C@@H]2CN(Cc3cccc(OC)c3)S(=O)(=O)[C@@H]2CC1 | -72.58% |
| Cc1c(-c2cnn(C)c2)nc(N)c(C#N)c1-c1ccc(CO)o1 | 55.7% |
| Cc1nccn1C1CCCN(C(=O)c2cccc(S(C)(=O)=O)c2)C1 (stereo unspecified) | 5.72% |
| CCOCCN1CCN(Cc2nnc(C3CC3)o2)CC1C (stereo unspecified) | -19.75% |
| COc1cccc(CC2(C(=O)O)CCN(c3nccs3)CC2)c1 | 50.59% |
| CC(Nc1cccc2c1OCCO2)C(=O)Nc1cccc(C#N)c1 (stereo unspecified) | 17.64% |
| CC(C)N1CCO[C@H]2CN(C(=O)c3ccsc3)C[C@H]21 | 65.32% |
| CCC1CN(C(=O)COc2ccc(C(=O)NC3CC3)cc2)CCO1 (stereo unspecified) | 32.93% |
| COC(=O)C1CN(CC(=O)Nc2cccc(OC)c2)c2ccccc21 (stereo unspecified) | 43.88% |
| c1ccc(CCNC2CCc3ncnn3C2)nc1 (stereo unspecified) | -56.99% |
| COc1ccc(F)cc1C(=O)C1CCCN(Cc2ccc(C)s2)C1 (stereo unspecified) | 49.02% |
| Cc1ccc2cc(C(=O)N3CCN(C(=O)N(C)C)CC3)ccc2n1 | 7.02% |
| O=C(c1ccn(-c2cccc(F)c2)n1)N1CCN(CCO)CC1 | 19.12% |
| CC(C)c1nccn1C1CCCN(C(=O)CCc2cscn2)C1 (stereo unspecified) | 21.39% |
| c1csc(-c2noc(C3CN(Cc4ccc5c(c4)CCO5)C3)n2)c1 | 35.6% |
| CC(C)(C)c1cc(CNC(=O)c2cc(COc3ccccc3)[nH]n2)[nH]n1 | -103.13% |
| CCN1C[C@H]2C3(CCN(C(=O)NC(C)C)CC3)CC[C@@]2(C(=O)NC)C1 | 45.36% |
| COc1ccccc1C1CC(=O)Nc2nc(N3CCCCC3)sc21 (stereo unspecified) | -71.12% |

| Compound | INHIBITION |
| --- | --- |
| Cc1nc(CCNC(=O)NCC(c2ccco2)N(C)C)cs1 (stereo unspecified) | 34.73% |
| Cc1cc(NC(=O)C(C)Nc2cccc(COCc3ccco3)c2)on1 (stereo unspecified) | 55.52% |
| O=C(c1cn(CC(=O)N2CCCCCC2)c2ccccc12)C1CC1 | -45.95% |
| COc1cccc(CCC2CCCN(C(=O)c3ccccn3)C2)c1 (stereo unspecified) | 26.74% |
| Cc1cc(-c2nnn(CCC(N)=O)n2)ccc1F | 5% |
| CN1CCN(c2cnn(CCn3cccn3)c(=O)c2)CC1 | 26.14% |
| CN(C)C(=O)COCC1CN(Cc2ccsc2)Cc2nccn2C1 (stereo unspecified) | 15.44% |
| CCn1cc(CN2CCc3nc(N4CCOCC4)nc(O)c3CC2)cn1 | 7.86% |
| CN(Cc1cccc(F)c1)C(=O)CN1CCCC(Cn2cncn2)C1 (stereo unspecified) | 53.1% |
| CC(=O)NCCNC(=O)c1cnc2c(c1)nc(-c1ccccc1Cl)n2C | -5.51% |
| NC(=O)c1ccc(-c2nc3c(c(=O)[nH]2)CCNC3)cc1 | 41.78% |
| O=c1ccc(-c2cccs2)nn1CN1CCOC(c2ccccc2)C1 (stereo unspecified) | -30.87% |
| O=C(c1cccnc1-c1ccoc1)N1C[C@@H]2CC[C@H]1C2 | -15.77% |
| CC(=O)N(C)C1CCN(c2ncc3c(n2)CCN3c2ccccc2)C1 (stereo unspecified) | -13.72% |
| CC(C)(C)c1ncc(C(=O)NCCSc2ccccn2)c(O)n1 | 68.02% |
| Cn1nc(Cn2cccc2)c2c1CN(Cc1ccsc1)C2 | -6.88% |
| O=C1CCNc2ncc(-c3ccccc3Cl)cc2CN1C1CC1 | 18.48% |
| O=C1[C@@H]2CCN(Cc3ccoc3)C[C@@H]2OCCN1Cc1cccc(F)c1 | 20.41% |
| Cc1cccc2c1ccn2CCC(=O)Nc1c2c(nn1C)CSC2 | 13.65% |
| CN(C)C(C(=O)N1CCN(CCn2cccc2)CC1)c1ccc(F)cc1 (stereo unspecified) | 31.51% |
| COc1cccc(CN2CCCC3(CCN(C(=O)N4CCCC4)C3)C2)c1 (stereo unspecified) | 50.17% |
| COCCS(=O)(=O)Nc1ccc(-n2cncn2)c(F)c1 | 3.33% |
| COc1ccccc1OCC(=O)NCC(O)(c1ccccc1)C1CC1 (stereo unspecified) | 22.75% |
